Measurements as given in PubChem BioAssay AID1159580 (chemical genetic matrix, 2015).
The campaign covered roughly 5,500 compounds. About 2,000 (36%) were called active. About 18% were inconclusive and are not listed. Cut-off read from the data, not from the text of the source: active = normalized growth mostly below about 0.91 (no sharp cut-off); inconclusive = no clear call, values can overlap the other calls; inactive = mostly above about 0.92. Some of the results follow.

Assay: chemical genetic growth profiling, strain panel (AID 1159580);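 note: tested at 20 µM; growth read once vehicle control cultures reached saturation at 30 °C; 1 = growth at the plate median or of vehicle wells; lower values mean less growth of the strain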
Settings: growth OD

Measured: normalized growth

NNC(=O)c1cnn(-c2ccc(Cl)cc2)c1C(F)(F)F
inactive: S. cerevisiae deletion strains, locus YAL013W, strain DEP1, stronger effect = lower value 0.992 | S. cerevisiae deletion strains, locus YBR229C, strain ROT2, stronger effect = lower value 0.996 | S. cerevisiae deletion strains, locus YCL061C, strain MRC1, stronger effect = lower value 0.983 | S. cerevisiae deletion strains, locus YDL101C, strain DUN1, stronger effect = lower value 0.993 | S. cerevisiae deletion strains, locus YDL134C, strain PPH21, stronger effect = lower value 1.03 | S. cerevisiae deletion strains, locus YDR150W, strain NUM1, stronger effect = lower value 0.94 | S. cerevisiae deletion strains, locus YEL061C, strain CIN8, stronger effect = lower value 0.998 | S. cerevisiae deletion strains, locus YGR078C, strain PAC10, stronger effect = lower value 1.01 | S. cerevisiae deletion strains, locus YHR030C, strain SLT2, stronger effect = lower value 0.976 | S. cerevisiae deletion strains, locus YHR087W, strain rtc3, stronger effect = lower value 0.986 | S. cerevisiae deletion strains, locus YJL187C, strain SWE1, stronger effect = lower value 1 | S. cerevisiae deletion strains, locus YJR043C, strain POL32, stronger effect = lower value 0.946 | S. cerevisiae deletion strains, locus YJR075W, strain HOC1, stronger effect = lower value 1.01 | S. cerevisiae deletion strains, locus YLR039C, strain RIC1, stronger effect = lower value 0.909 | S. cerevisiae deletion strains, locus YLR058C, strain SHM2 (second series), stronger effect = lower value 1 | S. cerevisiae deletion strains, locus YLR085C, strain ARP6, stronger effect = lower value 0.976 | S. cerevisiae deletion strains, locus YLR262C, strain YPT6, stronger effect = lower value 1.01 | S. cerevisiae deletion strains, locus YML094W, strain GIM5, stronger effect = lower value 0.967 | S. cerevisiae deletion strains, locus YMR219W, strain ESC1, stronger effect = lower value 0.998 | S. cerevisiae deletion strains, locus YMR263W, strain SAP30, stronger effect = lower value 0.977 | S. cerevisiae deletion strains, locus YNL153C, strain GIM3, stronger effect = lower value 1 | S. cerevisiae deletion strains, locus YNL298W, strain CLA4 (second series), stronger effect = lower value 1.01 | S. cerevisiae deletion strains, locus YNL322C, strain KRE1, stronger effect = lower value 1 | S. cerevisiae deletion strains, locus YNR030W, strain Alg12, stronger effect = lower value 1.03 | S. cerevisiae deletion strains, locus YOL006C, strain TOP1, stronger effect = lower value 1.02 | S. cerevisiae deletion strains, locus YPL055C, strain LGE1, stronger effect = lower value 0.883 | S. cerevisiae deletion strains, locus YPL241C, strain CIN2, stronger effect = lower value 0.989 | S. cerevisiae deletion strains, locus YPR135W, strain CTF4, stronger effect = lower value 0.916 | S. cerevisiae strains, strain wild type, stronger effect = lower value 1.01
